FAS-TE inh: FAS thioesterase (human) inhibition. AID 602261. recombinant FAS-TE, OMFH fluorogenic substrate, fluorescence endpoint. inhibition, % at 15 µM. 360,000 tested, 0.67% active;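 active means compounds whose normalised, plate-corrected inhibition of enzyme fluorescence in the single-dose primary screen is 50% or more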;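 further: 0% = DMSO with enzyme and 100% = substrate without enzyme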
beta cell repl: inducers of beta-cell replication in MIN6 cells | 330,000 tested, 0.29% active | MIN6 cells proliferation, ATPlite luminescence, 48 h; cells starved in 0.2% serum; 100% = growth in 10% serum | proliferation, % at 10 µM;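 active means compounds whose signal lies at least 3.5 SD above the mean of all wells on their plate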;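 further: 0% = DMSO-treated cells in low-serum medium and 100% = 10% serum control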
pCIP destab: compounds decreasing mouse p/CIP protein stability. F442A p/CIP-EGFP cells, EGFP fluorescence, 16 h. AID 1984. 290,000 tested, 0.01% active. decrease of EGFP signal, % at 10 µM;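 active means EGFP signal decrease of at least 30% at 10 µM or well 3 SD below plate mean, unless failing retest; inactive means the rest, including hits failing retest or dose response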
NR3A LBD binder: NR3A (human) ligand-binding domain modulation. 340,000 tested, 2.5% active. NR3A LBD differential scanning fluorimetry, Tm shift; 0% = protein alone, 100% = glycine-bound protein. Tm shift relative to glycine control, % at 25 µM;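 active means melting temperature shift of at least 10% of the positive control shift, at one fixed dose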
MPTP inh: inhibitors of mitochondrial permeability transition pore. isolated mouse mitochondria, Ca2+ swelling absorbance, 30 min. inhibition, % at 10 µM. 360,000 tested, 1.4% active;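 active means inhibition of 50% or more, scaled per plate between neutral and stimulator controls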;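 further: 0% = DMSO wells given calcium and 100% = 1 mM EGTA wells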
* marks the source's active call; other numbers are inactive results; x = no result shown. In the library only some 4.1% were active in any assay of this set; here they are far more common.

SMILES	FAS-TE inh	beta cell repl	pCIP destab	NR3A LBD binder	MPTP inh
CCCCNS(=O)(=O)CCNCc1ccc(OC)cc1	-11.4	x	x	0.8	-1.5
COCCNC(=O)C1(C)CCCN(C(=O)c2cccc(OC(F)(F)F)c2)C1 (stereo unspecified)	-9.1	x	x	x	-1.5
CS(=O)(=O)Nc1cccc(NC(=O)c2cccc3c(-c4ccc(F)c(F)c4)coc23)c1	18.5	x	x	x	3.0
O=C(COC(=O)COc1ccc(Cl)cc1)Nc1ccc(F)c([N+](=O)[O-])c1	9.0	0.0	-24.5	12.0*	1.4
COc1ccc(CNCCc2ccccc2)cc1OCC(N)=O	-7.5	0.4	6.1	2.4	-2.4
CCN(CC)CCCC(C)NC(=O)c1c(NC(=O)c2ccccc2)sc2c1CCCC2 (stereo unspecified)	-3.1	-4.0	-5.1	0.7	-0.6
COc1ccc2oc(-c3ccc(NC(=O)c4ccc(N5CCOCC5)c([N+](=O)[O-])c4)cc3)nc2c1	7.3	-3.4	-3.6	37.4*	23.7
CCCNC(=O)c1oc2ccc3c(c2c1C)C(=O)CC(C)(C)O3	-0.7	-3.1	0.1	633.1*	0.7
Cc1cc(NC(=O)c2oc3ccccc3c2C)ccc1-n1cnnn1	17.8	0.7	-1.4	23.3*	0.4
N#Cc1cccc(NC(=O)CC2CCCCC2)c1	9.9	-2.1	4.8	12.2*	6.8
COc1ccc(C(=O)c2sc(Nc3ccccc3)c(C(=O)Nc3ccc(OC)c(OC)c3)c2N)cc1	27.1	-2.6	-18.3	-5.2	0.3
CN(C(=O)Cc1noc2ccccc12)c1ccccc1	-5.4	0.0	3.5	11.9*	-0.1
Cc1cc2ncn(/N=C/c3cccnc3)c2cc1C	3.2	1.0	7.8	-2.8	-3.3
Cc1cccc(C)c1NC(=O)C(c1ccc(C(F)(F)F)cc1)n1c(=O)c(-c2ccccc2)nc2ccccc21 (stereo unspecified)	x	x	x	x	5.7
COc1ccc(NC(=O)c2sc(=O)n(Cc3cccc(C(F)(F)F)c3)c2C)cc1OC	16.9	x	x	x	-0.7
Cc1ccc(S(=O)(=O)NCc2ccccc2NS(=O)(=O)c2ccc(C)cc2)cc1	x	x	x	x	0.7
O=c1[nH]c(C(Cl)Cl)nc2sc3c(c12)CCN(Cc1ccccc1)C3	21.5	x	-2.8	15.0*	-0.1
Oc1ccccc1-c1nc(NCc2ccco2)c2ccccc2n1	24.1	-1.8	-9.1	13.8*	21.8
O=[N+]([O-])c1ccc(NN=Cc2cccc(O)c2)nc1	22.8	x	x	12.3*	1.3
CCC(C)Nc1nc(Cl)nc(NCCOc2ccccc2)n1 (stereo unspecified)	36.7	-2.3	-6.5	13.4*	-0.5
Cc1ccc(Nc2nc(Cl)c(C=O)s2)cc1Cl	-10.8	-6.1	1.1	21.3*	23.2
COc1ccc(C(=O)Nc2cc(-c3ccc(C)cc3)no2)cc1	-0.9	-0.8	-3.2	10.7*	1.7
CCCCOCCCNC(=O)C[C@@H]1C[C@@]2(C(=O)OC)CCCCC=C2N(Cc2ccc3c(c2)OCO3)C1=O	x	x	x	x	1.0
N#Cc1ccc2ccn(CC(=O)NCc3ccccc3)c2c1	9.0	-4.1	7.5	-1.3	0.2
Cc1nc(-c2ccc(C(=O)Nc3cccc(Br)c3)cc2)cs1	17.7	-5.2	-8.0	32.3*	17.1
SMILES	FAS-TE inh	beta cell repl	pCIP destab	NR3A LBD binder	MPTP inh
CC(=O)c1c(C(C)=O)c(C)n(-c2nc(-c3cccs3)c(C)s2)c1C	-1.3	4.7	8.4	11.6*	-0.8
O=C(Nc1nc(-c2ccccn2)cs1)c1ccc(-c2ccccc2F)o1	17.9	-8.0	x	12.1*	10.0
Cc1ccc(OCCC(=O)OCC(=O)N2CCN(S(=O)(=O)c3ccc(Cl)cc3)CC2)cc1	14.4	0.0	x	x	-1.1
CCC(=O)N1CCc2cc(OC)c(OC)cc2C1COc1ccccc1OC (stereo unspecified)	-5.2	x	-10.5	2.1	-0.5
CSCCC(Nc1ncnc2ccc(Br)cc12)C(=O)O (stereo unspecified)	-5.7	-0.3	-1.2	-1.3	2.0
CC1CCN(S(=O)(=O)c2ccc(NC(=O)c3ccncc3)cc2)CC1	0.1	-2.1	-24.6	11.7*	-1.2
Cc1cc(Br)cn2c(CC(C)(C)C)c(C3CCCCC3)nc12	19.8	x	x	x	3.6
Cc1cccc(NS(=O)(=O)c2ccc3c(c2)Cc2cc(S(=O)(=O)Nc4cccc(C)c4C)ccc2-3)c1C	4.4	x	-9.6	13.1*	3.3
CNc1nc2c3ccccc3n(C(C)=O)c2s1	-2.4	2.0	6.7	18.2*	0.3

Source: PubChem
